Results: paper PMC4336329 (PLoS ONE, 2015)
About 14,000 (4.5%) of roughly 310,000 compounds showed an effect of 50% or more. Effects have a minus sign here. What follows is part of a selection rich in strong results, with near analogues and random picks from the rest.

The molecules below were run against human ether-à-go-go-related gene (hERG) potassium channel (human, UniProt Q12809) (assay: primary screen, population patch clamp on CHO cells stably expressing hERG; higher = less effect of the substance).
Chain of human ether-à-go-go-related gene (hERG) potassium channel (Q12809 whole entry, looked up): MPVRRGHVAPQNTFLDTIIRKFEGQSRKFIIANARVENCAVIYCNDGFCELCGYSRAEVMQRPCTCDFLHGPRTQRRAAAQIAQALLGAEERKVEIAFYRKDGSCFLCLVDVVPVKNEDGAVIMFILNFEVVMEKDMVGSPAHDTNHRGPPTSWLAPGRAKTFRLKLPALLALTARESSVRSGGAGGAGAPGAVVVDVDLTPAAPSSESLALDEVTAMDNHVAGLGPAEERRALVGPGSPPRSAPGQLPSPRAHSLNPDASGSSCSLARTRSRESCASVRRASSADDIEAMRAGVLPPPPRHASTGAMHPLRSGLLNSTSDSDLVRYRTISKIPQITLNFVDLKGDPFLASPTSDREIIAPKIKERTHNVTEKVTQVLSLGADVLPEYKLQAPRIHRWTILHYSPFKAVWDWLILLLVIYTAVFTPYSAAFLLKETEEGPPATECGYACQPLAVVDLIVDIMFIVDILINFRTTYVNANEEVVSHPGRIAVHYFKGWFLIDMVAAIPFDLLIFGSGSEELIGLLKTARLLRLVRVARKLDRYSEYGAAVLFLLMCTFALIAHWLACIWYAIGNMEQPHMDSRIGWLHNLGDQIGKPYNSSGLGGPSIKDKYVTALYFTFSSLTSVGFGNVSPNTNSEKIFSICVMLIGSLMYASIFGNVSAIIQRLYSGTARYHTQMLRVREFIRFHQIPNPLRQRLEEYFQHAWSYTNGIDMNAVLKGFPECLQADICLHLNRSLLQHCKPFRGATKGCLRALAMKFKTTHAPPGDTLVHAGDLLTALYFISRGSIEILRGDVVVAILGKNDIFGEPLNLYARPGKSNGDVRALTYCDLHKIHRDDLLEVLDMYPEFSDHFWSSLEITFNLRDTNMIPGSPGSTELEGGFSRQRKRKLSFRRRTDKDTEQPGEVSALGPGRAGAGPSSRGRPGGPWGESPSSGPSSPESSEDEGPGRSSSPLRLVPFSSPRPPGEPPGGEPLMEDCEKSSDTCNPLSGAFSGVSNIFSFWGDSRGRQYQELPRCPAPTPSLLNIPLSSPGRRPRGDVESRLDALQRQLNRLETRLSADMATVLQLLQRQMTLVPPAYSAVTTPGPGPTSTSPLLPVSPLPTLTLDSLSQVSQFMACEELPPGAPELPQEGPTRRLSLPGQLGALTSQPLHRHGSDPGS
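Further: peak tail current of the secondary pulse compared with the same well before compound.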

Structure (SMILES) | hERG current change (%, negative = inhibition) at 10uM
CCOC(=O)c1c(C)oc2cc(Br)c(O)c(Br)c12 | 8.34%
Cc1ccccc1C1c2[nH]c3ccccc3c2C[C@H]2C(=O)N(c3ccccc3C(=O)NCCCN3CCOCC3)C(=O)N12 (some centres unmarked) | -21.3%
Cc1ccc2oc(=O)cc(CN3CCN(Cc4ccccc4)CC3)c2c1 | -56.8%
O=C(NCCN1CCOCC1)c1ccc(Cl)c(S(=O)(=O)N2CCOCC2)c1 | 13.1%
CCOC(=O)N1CCN(C(=O)c2cccc(NC3=NC4CS(=O)(=O)CC4S3)c2)CC1 (centres unmarked) | 4.31%
CC(O)CNCCCOc1ccccc1OCc1ccccc1.O=C(O)C(=O)O (centres unmarked) | -36.7%
CCOC(=O)N1CCN(CC(O)COC(CC)c2ccccc2)CC1.Cl (centres unmarked) | -19.6%
CN(CCC(=O)Nc1ccc(Cl)cc1)Cc1ccccc1.Cl | -39.9%
CCOc1ccc(NC(=O)NCc2ccco2)cc1 | 16.4%
O=C(C1Cc2ccccc2CN1S(=O)(=O)c1ccc(F)cc1)N1CCCCC1 (centres unmarked) | -13.2%
Cl.Fc1ccc(Nc2nc(N3CCOCC3)c3ccccc3n2)cc1 | -2.91%
O=C(Nc1cccc(F)c1)C1CCCCC1 | -9.22%
COC(=O)c1c(C)[nH]c(C(=O)/C=C/c2ccccc2)c1C | 1.52%
CCCNCCC(c1ccco1)c1ccccc1OC (centres unmarked) | -41.8%
O=C(CNC(=O)OCc1ccccc1)Nc1ccc(Br)cc1C(=O)c1ccccc1Cl | -40.5%
Cc1ccc(Cn2c(SC3CCOC3=O)nc3ccccc3c2=O)cc1 (centres unmarked) | -42.9%
COc1ccc(C(=O)N/C(=C\c2cccc([N+](=O)[O-])c2)C(=O)Nc2cccc(C(=O)O)c2)cc1 | 5.3%
N#CCSc1nc2ccccc2c(=O)n1CCCC(=O)NCC1CCCO1 (centres unmarked) | -12.4%
O=C(COC(=O)c1cc([N+](=O)[O-])ccc1N1CCOCC1)Nc1ccc(Cl)cn1 | -61.5%
COc1ccc(OC)c(-c2nc(C(=O)NCCCN3CCOCC3)cc3c2[nH]c2ccccc23)c1 | -65.7%

Structure (SMILES) | hERG current change (%, negative = inhibition) at 10uM
CC(C)S(=O)(=O)N1CCN(c2ccnc3cc(Cl)ccc23)CC1 | -71.6%
CC(C)C(=O)NC(c1cccs1)c1cc([N+](=O)[O-])c2cccnc2c1O (centres unmarked) | 31.7%
O=C(N/C(=C/c1ccccc1Cl)C(=O)N1CCCC1)c1ccccc1 | -5.15%
CN(Cc1ccccc1)Cc1nc2c(c(=O)n(C)c(=O)n2C)n1CCCc1ccccc1 | -50.3%
O=C(NCc1nc2ccccc2[nH]1)C1=C[C@H](c2coc3ccccc3c2=O)C[C@H](OCCCCO)O1 | -50.7%
O=C(NC(=S)N1CCN(Cc2ccccc2)CC1)c1ccccc1 | 6.47%
COc1cc(C(=O)OC(C)CN2CCCCC2)cc(OC)c1OC.Cl (centres unmarked) | -4.43%
COc1ccc(NC(=O)CSc2nnc(-c3cccs3)n2Cc2ccco2)cc1OC | -60.6%
COc1ccc2c(c1)[nH]c1c(=O)n(CCCn3ccnc3)cnc12 | -35.1%
COc1cc(SC)ccc1C(=O)N1CCN(Cc2ccc3c(c2)OCO3)CC1 | -34.3%
O=S(=O)(/N=C(/Nc1ccc(F)cc1F)c1ccccc1)c1ccc(Br)cc1 | 12.3%
Cc1cccc(N2CCN(Cc3nc(-c4cccc(Oc5ccccc5)c4)oc3C)CC2)n1 | 4.13%
CC(C)Cn1c(N)c(C(=O)COC(=O)c2cnc(Cl)c(Cl)c2)c(=O)n(C)c1=O | -71.1%
Oc1cccc(/C=N/c2c(-c3ccco3)nc3ccccn23)c1 | 6.9%
O=C(N/C=C\c1ccccc1)NCc1ccc(Cl)cc1 | 1.95%
Cc1cc(C)c(C(=O)CN2C(=O)NC3(CCC(C)CC3)C2=O)cc1C (centres unmarked) | 11.1%
O=C1CC(C(=O)NC2CCCCC2)C2(CCCCC2)O1 (centres unmarked) | -1.23%
CCN(CC)CCCNc1nc2ccccc2c2nc(-c3ccncc3)nn12 | -56.6%
O=C(OCn1nnc2ccccc2c1=O)C1CCCCC1 | 5.57%
N#CC(c1ccc(Cl)cc1)c1ccc2c(C(F)(F)F)cc(C(F)(F)F)nc2n1 (centres unmarked) | 6.7%

Structure (SMILES) | hERG current change (%, negative = inhibition) at 10uM
COc1ccc(-c2[nH]ncc2CNC(C)Cc2ccsc2)c(F)c1 (centres unmarked) | -36.1%
O=c1nc(SCc2cccc(C(F)(F)F)c2)nc2ccccn12 | -37%
Cc1c(CN(C)Cc2cn(C)nc2-c2ccccc2F)[nH]c2ccccc12 | -6.24%
CCOc1ccc(C2=Nn3c(nnc3-c3ccco3)SC2)cc1 | -10.7%
CCc1sc(C(=O)N2CCC3(CC2)OCCO3)cc1Br | -7.08%
NC(=O)c1ccccc1-c1nc(-c2ccccc2)no1 | -76.5%
CCOC(=O)c1oc2ccc(CNC(C)(C)C)c(Cl)c2c1C.O=C(O)C(=O)O | -5.61%
COc1ccccc1CC(=O)Nc1ccc(S(=O)(=O)N2CC(C)CC(C)C2)cc1 (centres unmarked) | -7.25%
Cc1cc(C)c2c(=O)[nH]n(C3CCCCCC3)c2n1 | 23.5%
CN(C)c1cc(N)c2c(n1)CCC2.O=C(O)c1cncc(O)c1 | -10.8%
N=c1c(C(=O)NC2CCCCC2)cc2c(=O)n3ccccc3nc2n1CCc1ccccc1 | -81.1%
O=C1CSC(c2cccs2)N1c1ccccc1 (centres unmarked) | 15%
c1ccc(COc2cncc(-c3cccnc3)c2)cc1 | -17.8%
O=C(c1ccc(C(F)(F)F)cc1)C1CCCN(C2CCSCC2)C1 (centres unmarked) | -71.2%
CC(=O)c1c(N2CCCC2)nc(=S)n(-c2ccccc2)c1C | -0.251%
COC1=CC=C2[C@H]3Cc4ccc(OC)c5c4[C@@]2(CCN3C)[C@H]1O5.Cl | 10.3%
COc1ccccc1N1CCN(C2CCN(C(=O)c3cc(OC)c(OC)c(OC)c3)CC2)CC1 | -23.1%
CC12CCC(C/C1=N\OC(=O)c1c(F)cccc1F)C2(C)C (centres unmarked) | -0.495%
COc1cccc(CNC(=O)CCC2CCCN(C(=O)c3cc4ccccc4o3)C2)c1 (centres unmarked) | -47.7%
